# From PubChem BioAssay
# HCMV antiviral – blocks human cytomegalovirus replication; HFF cells, HCMV-luciferase reporter, 72 h; stronger effect = lower value; AID 1259415; activity change, negative = inhibition, % at 57.5 µM; 4.5% of 410,000 active; in the data active = activity change below about -60%; inconclusive = no clear call, values can overlap the other calls; inactive = above about -39%
#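 Compounds were evaluated in HFFs infected with an HCMV luciferase reporter virus (MOI 1 PFU/cell). Luciferase in lysates collected 72 h post infection served as the replication measure.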
# AmpC detergent – blocks E. coli AmpC beta-lactamase in detergent assay; Potency, µM (titrated, usually from 114 µM), most hits filed as inhibitors; 0.041% of 370,000 active; AmpC hydrolysis of nitrocefin, absorbance 480 nm, 0.01% Triton; AID 485294; also: nearly all actives have a fitted effect of over 25% in size
# Target sequence (P00811 whole entry, looked up): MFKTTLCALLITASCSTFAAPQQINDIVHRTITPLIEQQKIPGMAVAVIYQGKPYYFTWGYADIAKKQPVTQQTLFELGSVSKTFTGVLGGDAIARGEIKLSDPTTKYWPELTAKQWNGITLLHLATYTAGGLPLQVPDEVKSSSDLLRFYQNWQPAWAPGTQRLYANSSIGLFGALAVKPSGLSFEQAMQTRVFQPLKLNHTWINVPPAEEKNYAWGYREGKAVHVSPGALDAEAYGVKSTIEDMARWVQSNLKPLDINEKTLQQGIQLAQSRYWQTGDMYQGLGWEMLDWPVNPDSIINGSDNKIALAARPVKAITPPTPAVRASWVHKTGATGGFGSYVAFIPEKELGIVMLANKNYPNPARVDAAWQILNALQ
#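 AmpC (5.3 nM in the dispensed reagent) in 20 mM phosphate pH 7.0 with 0.01% (detergent screen) or 0.0001% Triton X-100 was preincubated with compounds for 15 min at room temperature. Nitrocefin was then added from an 800 uM solution, and hydrolysis was followed at 480 nm.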
# FMDV antiviral – foot and mouth disease virus antiviral activity | FMDV antiviral cell-based qHTS | Potency, µM (titrated, usually from 57.9 µM), actives largely listed as inhibitors | 1.2% of 410,000 active; calls by dose curve; tested in HEK293T cells; also: read-out not given here; nearly all actives have a fitted effect of over 45% in size
# HCV inhibitor – blocks hepatitis C virus. 3.4% of 340,000 active. Potency, µM (titrated, usually from 41.8 µM), actives largely listed as inhibitors. Huh7.5.1 HCVcc-Cre infection, luciferase reporter, 44 h
#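 A cell-based infection assay in which seeded cells (1,000 per well) receive test compound after 4 h, are inoculated with HCVcc-Cre at approximately 0.5 moi, and are incubated 44 h before luminescence detection.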
# AmpC no deterg – AmpC beta-lactamase inhibition without detergent | P00811 | Potency, µM (top dose mostly 57.1 µM), usual class: inhibitors | AID 485341 | AmpC nitrocefin hydrolysis, absorbance 480 nm, 0.0001% Triton | 0.52% of 330,000 active; also: nearly all actives have a fitted effect of over 20% in size
#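 AmpC (5.3 nM in the dispensed reagent) in 20 mM phosphate pH 7.0 with 0.01% (detergent screen) or 0.0001% Triton X-100 was preincubated with compounds for 15 min at room temperature. Nitrocefin was then added from an 800 uM solution, and hydrolysis was followed at 480 nm.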
# HCV confirm – confirmation of hepatitis C virus inhibitors. shares compounds with HCV inhibitor. HCVcc-Cre infectious virus cell assay, luciferase, inhibition. Potency, µM (titrated, usually from 41.8 µM), hits mostly inhibitors. 78% of 640 active. AID 720575; also: nearly all actives have a fitted effect of over 80% in size
# HCV host tox – host cell cytotoxicity counter-screen for HCV inhibitors; shares compounds with HCV inhibitor; HCV host cell line cytotoxicity counterscreen; Potency, µM (highest dose often 41.8 µM), most hits filed as inhibitors; 22% of 640 active; AID 720576;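 also: 44 h compound exposure; nearly all actives have a fitted effect of over 55% in size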
# Hits are given with their value; . = inactive; ? = inconclusive; / = no result given; [ ] = dose if it differs, or a comment. Rows were chosen to be rich in hits. Some 7.3% of all compounds tested hit in one or more screens of this group. Unless noted, calls follow the shape of the dose curve; as a rule, active = well fitted curve in the direction sought with a large enough effect; inconclusive = small, poorly fitted or top-dose-only effect, or another doubt; inactive = no such curve, though single readings can be large; an effect the other way counts as inactive or inconclusive.
SMILES,HCMV antiviral,AmpC detergent,FMDV antiviral,HCV inhibitor,AmpC no deterg,HCV confirm,HCV host tox
CCn1c(CC(=O)Nc2ccccc2C)nnc1SCC(=O)NC1CCCC1,?,.,.,.,.,/,/
COc1cccc(C(=O)Nc2ccc3c(c2)CCCN3C(=O)c2cccs2)c1OC,.,.,.,4.47µM,.,25µM,?
Cc1csc(N2CCN(c3cc4c(cc3Cl)nc(-c3ccncc3)n4CCCN3CCCC3)CC2)n1,.,.,?,?,.,14.1µM,.
CCOc1ccc(CCNS(=O)(=O)c2cnc[nH]2)cc1OCC,.,.,.,6.31µM,.,?,.
CN(C)c1ccc(/C=C(/NC(=O)c2ccccc2)C(=O)NCCCn2ccnc2)cc1,/,.,.,.,.,/,/
COc1ccc(C(=O)Nc2cc(OC)cc3cccnc23)cc1,.,.,.,?,.,14.1µM,.
N#C/C(=C\c1cc([N+](=O)[O-])c(N2CCCCC2)cc1N1CCCCC1)c1nn(-c2ccccc2)c(N)c1C#N,.,.,.,?,.,9.95µM,.
O=C(c1cc2nc(-c3ccccc3)cc(-c3ccccc3)n2n1)N1CCCC1,.,.,.,?,.,/,/
CC(Oc1ccc(Cl)cc1Cl)c1nc(-c2ccc(NC(=O)c3ccncc3)cc2)no1 (stereo not given),-100.7,.,15.8µM,2.82µM,.,7.05µM,11.2µM
CC(=O)c1ccc(N2CCN(C3CCC(C(C)(C)C)CC3)CC2)cc1 (stereo not given),.,.,?,.,.,/,/
O=C(NCc1ccc(F)cc1)c1cc(-c2ccccn2)nc2ccc(S(=O)(=O)N3CCOCC3)cc12,.,/,.,/,/,/,/
S=C(NCCCN1CCOCC1)N1CCN(c2nc(-c3ccc(Cl)cc3)cs2)CC1,-90.9,.,12.6µM,3.16µM,.,7.05µM,28µM
Cc1c(C(=O)NCC2COc3ccccc3O2)oc2ccc(S(=O)(=O)N3CCOCC3)cc12 (stereo not given),.,.,?,5.62µM,.,17.7µM,.
CCOC(=O)Nc1ccc(NCc2ccc(F)cc2)nc1N,.,?,.,0.891µM,.,.,.
CCOc1cc(/C=C/C(=O)Nc2ccc(C(=O)NCCN(CC)CC)cc2)ccc1OCC(C)C,-113.7,.,?,3.16µM,.,15.8µM,35.3µM
O=C(C[n+]1ccccc1)c1ccc(Cl)cc1,/,.,.,.,.,/,/
Cc1cc(N2CCOCC2)nc2ccc(NC(=O)CCC(=O)N3CCN(c4ccc(F)cc4)CC3)cc12,.,.,.,?,.,/,/
COc1ccc(-n2cc(-c3ccc(C)cc3)[n+]3c2SCC3)cc1,-102.4,.,11.2µM,?,.,12.5µM,12.5µM
Cc1sc(NC(=O)Cc2ccc3c(c2)OCO3)nc1-c1ccc2c(c1)CCN2C(=O)c1cccc(F)c1,?,.,?,3.98µM,.,3.53µM,?
CC(C)(CO)NC(=O)c1cnn(-c2ncc3c(n2)-c2ccccc2CC3)c1C1CC1,/,/,.,/,/,/,/
Cc1csc2c(N(C)CCO)ncnc12,.,.,.,.,.,/,/
CCOc1cc(NC(=S)NCC2CCCO2)c(OCC)cc1NC(=O)c1ccccc1 (stereo not given),.,.,.,8.91µM,.,?,.
COc1cc(Cl)c(C)cc1NC(=O)CCn1cnc2onc(-c3ccc(F)cc3)c2c1=O,.,.,.,/,/,/,/
Cc1noc(C)c1C(=O)NCCc1ccc(Cl)cc1,.,.,.,.,.,/,/
COc1cccc(C(=O)Nc2ccccc2C(=O)OCc2cc(=O)n3nc(C)sc3n2)c1,.,.,.,/,/,/,/
CCn1c(C(=O)N2CCc3ccccc3C2)cc2oc3ccccc3c21,.,.,.,.,.,/,/
CCN(CC)CCn1c2c(c(SCC(=O)Nc3ccc4c(c3)OCCO4)nc1=O)CCCC2,.,.,.,.,.,/,/
CC(C)n1c(SCC(=O)Nc2ccccc2N2CCOCC2)nc2c1c(=O)n(C)c(=O)n2C,.,.,.,?,.,/,/
O=C(Nc1ccc(C(=O)N2CCCCC2)cc1)C1CCC1,.,/,.,.[8.37 µM],/,/,/
